From the supplement of paper PMC3334620
In all, about 33,000 sequences were measured (“E-score (-0.5 to 0.5)”: median about -0.017, highest 2% from about 0.3 on). The full list was thinned out, with the highest values kept by preference.

Biological target: T1, Sut1 (UniProt P53032)
T1 sequence: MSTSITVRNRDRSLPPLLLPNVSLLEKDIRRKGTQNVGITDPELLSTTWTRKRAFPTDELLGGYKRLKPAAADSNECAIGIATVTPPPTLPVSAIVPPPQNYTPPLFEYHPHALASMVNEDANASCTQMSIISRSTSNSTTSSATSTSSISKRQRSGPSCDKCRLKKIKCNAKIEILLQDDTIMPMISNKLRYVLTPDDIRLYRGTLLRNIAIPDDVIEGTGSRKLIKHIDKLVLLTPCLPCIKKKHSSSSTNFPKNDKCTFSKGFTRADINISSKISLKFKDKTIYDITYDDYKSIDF
Test: PBM E-score (8-mer binding enrichment) (E-score (-0.5 to 0.5)); higher = stronger / more preferred TF binding
Details: protein concentration: 200 nM; construct: GST-full length
Procedure: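 Universal 'all 10-mer' protein binding microarrays (Agilent AMADID 015681) probed with GST-tagged S. cerevisiae TFs (full-length or DBD) made by in vitro transcription/translation (PURExpress), about 100-200 nM. Bound TF was detected with fluorescent anti-GST. Each ungapped 8-mer (which stands for itself and its reverse complement) is scored by the PBM enrichment score (E-score), a modified Wilcoxon-Mann-Whitney statistic from -0.5 to +0.5, computed with the Universal PBM Analysis Suite. Scale: above 0.35 generally sequence-specific binding.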

Sequence	PBM E-score
AAAAAGTA	0.125
CGACTTTA	0.166
TTGATAAA	0.328
CTTGAATA	0.0931
TAATTATA	0.349
TGAACCCA	-0.00171
ACCGATCA	0.12
CACTTTAA	0.157
GACACCCA	-0.118
GTATAACA	0.215
CAGACTAG	-0.288
AGGGGCCC	-0.217
AGATATAT	0.301
AAAATGAA	0.0412
AATGCTTG	-0.238
GTAGCTCA	-0.0732
GGAGTAAA	0.333
AGTGAATA	0.177
GCCGGACC	0.198
ACTATATA	0.308
AGTCTCCA	-0.229
AATCCGAT	0.195
CAATATAC	0.144
AGAGTCCT	-0.114
GCACCGGA	0.338

Sequence	PBM E-score
CGCCCTTC	-0.0609
CTATAACC	-0.00144
CCTCAAGA	-0.113
TCCGAAAA	0.353
ATCGCTAC	-0.0624
CGCGGAGC	0.26
ACGGAATC	0.252
ATAGGTCA	0.0286
CATCTAAG	-0.107
AAGGGATG	-0.0899
ACCCAAAT	0.00677
ACCTTGAC	-0.143
AATTTTAT	0.317
GTACGGAC	0.297
ACGGAGCC	0.219
ACACGGAA	0.18
TCACCGGA	0.397
GGAGTAGA	0.318
AGTACTCG	0.0601
CTAAATAG	0.0251
ACGGTCTA	-0.0922
ACCGGAAA	0.268
CCCCCGGA	0.0624
ACCCGGAT	-0.107
ATGTTGAA	0.131

Sequence	PBM E-score
GAAACTGA	-0.0944
AGAATGCA	0.0147
CTTCCGAA	0.233
ACGGAGGC	-0.0143
ATGGTCGG	0.0544
CCACTCCC	-0.254
CCCCGTCC	-0.194
CAACGCAA	0.111
TCTAATAA	0.173
CAACGGAG	0.399
AAAGCTCC	0.0815
GGGACCAA	-0.115
CTGTAATA	0.218
CAACCGGG	-0.129
AACTTTAA	0.325
GGATAGCA	0.0461
ATCGGCGC	-0.0591
ATTAAATA	0.315
CAATGCTC	-0.0941
GTCTATCA	0.101
AATTCCCA	0.0113
AACAAATT	0.306
GTGGGAAA	-0.0448
AGCTCCGC	0.331
AAAACGGA	0.244

Sequence	PBM E-score
GTTGGTGA	-0.0399
GATCCGGA	0.324
TACAACAA	0.286
CATTGAAA	0.249
ATGCGCTA	-0.0278
ATATAACG	0.299
TGAGTTAA	-0.00085
GTCCGCAA	0.298
ATAATATG	0.286
CATAATAA	0.131
AATCCGAC	0.0553
GCGGACAA	0.23
AGCCGGTG	0.00841
CTAGGAGC	-0.306
CCATTCGG	0.00649
ATTATTCA	0.289
TGTGGCAA	-0.0604
AGTAATAC	0.133
AACTAACC	0.336
CAAGTTTA	0.0197
AGAACCAT	0.12
ACGCGGAG	0.362
AGCGTAGC	-0.0963
AGCTCTAC	-0.325
CCTTTGAA	-0.0516

Sequence	PBM E-score
ACAAATAC	0.205
AGCGGAGG	-0.201
ATAAATTA	0.326
ATTGAAAT	0.311
AGCCACCT	-0.248
CGCCGATC	0.137
CGTACGAG	-0.098
AACGGACT	0.444
GTATCGGA	0.281
TCAAGAAA	0.316
CAGGTTAG	-0.082
AGCCCGGG	0.0766
CCCCGGCG	-0.00882
ACCTCGGA	0.404
CGTTAAGC	0.125
GCCTGGAC	-0.336
AGACCACC	-0.0644
ACCCGGTC	-0.124
GCGCTAGC	-0.26
TATGAGGA	-0.0297
ATAGTCCG	0.473
ACTTCTCA	-0.033
ATGATAAA	0.233
AAGGTTGA	0.0981
ACCCCCGA	-0.118

Sequence	PBM E-score
CAAACTAA	0.276
ATGCGGAA	0.0745
TACACGGA	0.335
CGGACTTA	0.492
AGAGCGCG	-0.155
AAATAATA	0.311
GTTTCCAA	0.0451
ACCTTTGG	-0.287
CATTCTGA	0.00217
GCATCGTA	-0.0143
AGCCCGGC	0.00111
CTGGTAAA	0.141
CTCATTAA	0.119
CGATTCCC	-0.0189
GGCTGTAC	-0.0774
ACGCGGAT	0.0724
ACAAACAC	0.185
CATACTCC	0.325
GTAATAAA	0.284
TATCCGCA	0.169
ACTTGGGG	-0.203
CTCCGAAC	0.468
AGAAATTC	0.126
ACTGCAAG	-0.0394
ATACTGGG	-0.138

Sequence	PBM E-score
CGAAATAC	0.215
CTCCGGTC	0.418
ATATAGGA	0.0279
GATCGGAC	0.367
TGATTTAA	0.3
CCTGCTAC	-0.0632
CATCCGAA	0.151
ATACCGGC	-0.0331
ACTCCGGG	0.491
GATAGTAC	-0.00235
CAGCCTGA	-0.275
AAGAAGGA	0.0609
CGCTGTGA	-0.225
TCTCCAAA	-0.0978
CGACGGAA	0.116
AAATATAA	0.273
ATAATAAA	0.339
GGTGCAAA	0.0509
CGATTGAG	-0.0533
AGATATAC	0.0915
AGAAATGG	-0.012
AAGCAGAG	-0.037
CCTCGACA	-0.288
AGCCGGAA	0.233
ACGCAAAC	-0.0168

Sequence	PBM E-score
TCCGGTAA	0.384
AAATCCGC	-0.0542
GACACGGA	0.296
CCCAAAAG	-0.0557
CGAAATAA	0.313
CTCGGAGA	0.419
CTACGGAC	0.169
CCGGGCCG	0.155
AACTCGCT	0.0435
TCCTCCGA	0.0213
GCGCAGCA	-0.232
GCGTCTAA	-0.155
CCCGGAGA	0.374
AACTATAA	0.204
ATTTTCCC	-0.105
ATGGACTA	-0.0502
AATCAGAT	0.0945
CGGAGCGC	0.118
CTAGGCTC	-0.149
CCGCGACC	-0.177
AGTCCGGA	0.487
CATACGGA	0.303
ACGGTGCC	-0.0952
ACGTAGGC	-0.171
ATATAAAT	0.325

Sequence	PBM E-score
ATCGGAAT	0.352
AACTCGGG	-0.135
CCGGAGAG	0.253
AAATTCCC	-0.245
GCCGGCGC	0.089
CCCGGAAA	0.234
CCCCGGGG	0.198
AAGTTGTA	0.0914
AAACCGGT	-0.0411
AATATAAA	0.315
GCTAGTAC	-0.14
ACGGACAT	0.404
AGAATTGG	0.13
CGTAATAA	0.0956
CCCCGTAA	0.0974
AATCCTCG	-0.164
ACGGACTG	0.22
CCGATAAA	0.343
GAAGCTCA	-0.033
AAACCCGA	0.198
GGAGCGTA	0.0804
GAGTGAAC	-0.111
ACGTGGTG	-0.133
AGGCTGAC	-0.245
TACTCGCA	0.0383

Sequence	PBM E-score
CGAGCGTC	-0.241
AGGCTCCA	-0.178
ACCTTGCC	-0.0123
CTCTTAAA	0.302
ATGGAGAA	0.108
ACCGGATA	0.0607
CCTAACCA	0.0768
ATGAACCC	0.00896
AGTCCGCC	0.375
CGACGAAA	0.0757
AGACTCCG	0.47
AGGCCATC	-0.149
GCGCGTCA	-0.00075
AGTGGCCA	-0.202
CTTTTGTA	0.259
ATCCAGAC	-0.0133
GCAGGGAA	0.0261
GGTTTATA	0.0479
AATGTCCA	0.0363
CTATACTA	0.21
TTATATAA	0.358
CGATCTCA	-0.0333
AATCCGGC	-0.0834
ATCTCCAA	0.158
ACTAAAAG	0.214

Sequence	PBM E-score
CCCTCCGA	0.0492
CAAAATAA	0.201
AGAAACCT	0.149
AAAGTAAT	0.204
CTTTAATC	0.183
CCAACTCA	-0.0222
CATAGCCC	-0.196
GCCAAGCC	-0.0191
AGGCGACC	-0.207
ATGACAAT	0.198
CGCCGTAG	0.0361
CGTACTCA	0.0162
CGCCGAAA	-0.00015
AACGGATA	0.285
CATCTGAG	-0.143
AGTAATAG	0.063
CTCCGGAG	0.487
ATTCGGCC	-0.0211
CCTAATTA	0.039
TAATCGCA	-0.0128
GCTAAAGC	-0.0213
CTGTCCGA	0.192
AGGAATTC	-0.203
GTAACGTA	0.0551
AAGCCAGG	-0.253

Sequence	PBM E-score
ACCTCCGG	0.322
GACTCCTA	0.0134
ATTCAGGA	0.0993
CAATTTTA	0.234
CAGTTGCA	-0.0927
ATCTCCCG	-0.0416
GGCGGAGA	0.23
GCAGAGGA	-0.102
AGTTCGGA	0.352
CCGCGGAA	0.253
CGCTAGTA	0.101
CGGAGATA	0.458
CAATCAGG	-0.167
AGGAGATA	-0.155
ATCAATTC	0.135
ACGGAGGA	0.0201
AATTCCAT	0.0698
GCCGGAGC	0.284
AAGTGAGC	-0.0565
AGCGGACC	0.00064
ATAAATAA	0.321
CAAACAAA	0.161
AATGTCCT	-0.0934
CCGGAATC	0.326
TAAATAGA	0.0796

Sequence	PBM E-score
GGACGGAC	0.285
ATACTATC	0.202
AGACTCCC	-0.319
ATCTCCCA	-0.155
CCGCTCAA	-0.078
CTCCGTGA	0.407
CGCCGGGC	0.00809
ACAGTCCA	0.0821
GAAAGGGC	0.00203
AGGCAGGC	-0.208
GAACCGCA	0.0646
AATCTGTC	0.133
CGCCCGGC	-0.0194
GCATCGGC	-0.241
AAACTCCT	0.016
ATCTGAGC	0.113
AACAGAGA	-0.0653
AAAGATTA	0.306
AAATATAT	0.365
GCCGAAAA	0.263
AAGAAATT	0.313
ACCACACA	0.109
GGACTTTA	0.347
AGCTCCTC	-0.098
CAATGATA	0.144

Sequence	PBM E-score
TGTATAAA	0.157
GAGCTAAA	0.106
ATTACTCG	0.0802
AAGCCAGT	-0.176
GGTTCGCA	-0.0674
AACTAGCG	-0.0241
TAGAAGCA	-0.0194
CAGACGAA	0.298
GCCTGTCC	-0.154
TATCTCGA	0.108
GACGCCTC	-0.125
TAAGCATA	0.122
CTCCGGTA	0.413
CATCGGAC	0.37
GAACCCTC	-0.17
CGAGTAGA	-0.0364
TAGTCCAA	-0.01
GTCTCGAA	-0.159
AGATCGGA	0.348
GTCGTTGA	-0.0946
AGTCCGAC	0.477
AGCTGGCA	-0.241
CCGAAAAG	0.178
